Experimental data reported in ChEMBL document CHEMBL3988442, “University of Dundee, Small-Polar-MMV Screening Library” (2021).
For some assays here: Measured potencies and affinities stand elsewhere.

Experiments:
Set-up in all cases: scale not given: direction of the effect not stated beside the values
[1] = biological target: Protein translocase subunit SecA (Escherichia coli (strain K12)) (UniProt P10408); assay: Assay to Identify E. coli SecA ATPase Inhibitors; assay type: functional; conditions: 30 µM
Protein translocase subunit SecA (Escherichia coli (strain K12)), sequence (P10408 whole entry): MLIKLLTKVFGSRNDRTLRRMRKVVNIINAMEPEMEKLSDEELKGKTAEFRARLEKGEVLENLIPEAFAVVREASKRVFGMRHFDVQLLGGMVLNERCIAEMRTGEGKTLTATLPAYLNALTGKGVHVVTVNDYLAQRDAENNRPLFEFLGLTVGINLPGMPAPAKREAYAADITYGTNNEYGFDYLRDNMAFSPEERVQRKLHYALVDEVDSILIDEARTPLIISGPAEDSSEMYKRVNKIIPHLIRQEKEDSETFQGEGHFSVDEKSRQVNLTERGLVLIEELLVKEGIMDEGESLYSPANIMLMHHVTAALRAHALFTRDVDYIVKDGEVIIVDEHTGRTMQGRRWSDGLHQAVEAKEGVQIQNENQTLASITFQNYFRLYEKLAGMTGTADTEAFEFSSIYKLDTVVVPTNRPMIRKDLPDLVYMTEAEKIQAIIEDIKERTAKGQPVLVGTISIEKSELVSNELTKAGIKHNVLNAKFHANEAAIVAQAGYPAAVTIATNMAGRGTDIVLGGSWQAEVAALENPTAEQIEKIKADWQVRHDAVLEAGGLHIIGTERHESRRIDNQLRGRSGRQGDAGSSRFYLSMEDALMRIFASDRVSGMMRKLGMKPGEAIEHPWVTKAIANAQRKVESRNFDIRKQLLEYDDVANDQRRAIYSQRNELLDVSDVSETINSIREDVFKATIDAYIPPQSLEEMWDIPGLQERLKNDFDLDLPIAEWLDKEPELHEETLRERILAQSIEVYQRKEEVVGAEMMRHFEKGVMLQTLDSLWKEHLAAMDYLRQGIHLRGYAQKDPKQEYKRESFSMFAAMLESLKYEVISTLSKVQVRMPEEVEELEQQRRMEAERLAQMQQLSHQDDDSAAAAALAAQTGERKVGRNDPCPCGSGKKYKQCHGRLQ

[2] = biological target: T1, Ubiquitin-activating enzyme e1, putative (Leishmania donovani (strain BPK282A1)) (UniProt E9BSI1); assay: Leishmania donovani Ubiquitin Activating Enzyme (LdE1); assay type: functional; conditions: 30 µM
T1 sequence (whole entry): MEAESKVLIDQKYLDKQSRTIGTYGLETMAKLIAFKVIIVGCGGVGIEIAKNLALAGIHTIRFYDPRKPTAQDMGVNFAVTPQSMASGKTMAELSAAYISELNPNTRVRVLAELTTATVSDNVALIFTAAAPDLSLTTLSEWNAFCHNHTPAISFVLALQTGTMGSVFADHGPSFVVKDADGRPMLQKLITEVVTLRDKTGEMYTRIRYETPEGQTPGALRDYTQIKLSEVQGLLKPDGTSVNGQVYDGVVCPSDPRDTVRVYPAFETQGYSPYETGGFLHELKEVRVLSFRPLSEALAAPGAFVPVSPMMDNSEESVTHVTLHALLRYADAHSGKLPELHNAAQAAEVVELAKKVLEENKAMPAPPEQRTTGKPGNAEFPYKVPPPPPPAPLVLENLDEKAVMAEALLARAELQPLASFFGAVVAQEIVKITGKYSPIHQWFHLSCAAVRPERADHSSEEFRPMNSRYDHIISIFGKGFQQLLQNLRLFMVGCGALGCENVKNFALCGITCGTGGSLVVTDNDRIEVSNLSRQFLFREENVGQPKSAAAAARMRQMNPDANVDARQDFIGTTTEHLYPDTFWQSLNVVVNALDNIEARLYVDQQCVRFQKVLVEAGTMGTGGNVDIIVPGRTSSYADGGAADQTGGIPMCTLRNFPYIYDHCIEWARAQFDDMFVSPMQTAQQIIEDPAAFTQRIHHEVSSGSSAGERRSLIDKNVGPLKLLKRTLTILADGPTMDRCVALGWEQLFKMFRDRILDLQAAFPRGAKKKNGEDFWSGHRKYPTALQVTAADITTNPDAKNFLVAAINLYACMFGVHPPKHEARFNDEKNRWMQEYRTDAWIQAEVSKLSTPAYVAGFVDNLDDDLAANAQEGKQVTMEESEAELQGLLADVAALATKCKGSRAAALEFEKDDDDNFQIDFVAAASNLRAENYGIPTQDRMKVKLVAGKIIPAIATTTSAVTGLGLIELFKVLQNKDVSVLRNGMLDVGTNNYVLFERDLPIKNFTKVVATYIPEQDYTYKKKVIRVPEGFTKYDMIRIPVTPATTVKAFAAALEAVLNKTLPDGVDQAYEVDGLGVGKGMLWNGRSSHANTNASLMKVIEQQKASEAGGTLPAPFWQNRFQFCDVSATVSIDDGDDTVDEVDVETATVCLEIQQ

[3] = biological target: AMP-activated protein kinase, AMPK (Homo sapiens) (UniProt P54646+O43741+P54619+Q9UGJ0+Q9Y478+Q13131+Q9UGI9); assay: AMP-dependent Kinase enzyme assay. An in vitro enzyme assay that detects ADP turnover that is directly proportional to AMPK activity. This uses naive AMPK that is activated during the assay with MK-8722; assay type: functional; conditions: 30 µM
[4] = biological target: Sialic acid-binding Ig-like lectin 9 (Homo sapiens) (UniProt Q9Y336); assay: Hs-Siglec9 ALPHAscreen SOP 20170721; conditions: 10 µM
Sialic acid-binding Ig-like lectin 9 (Homo sapiens), sequence (Q9Y336 whole entry): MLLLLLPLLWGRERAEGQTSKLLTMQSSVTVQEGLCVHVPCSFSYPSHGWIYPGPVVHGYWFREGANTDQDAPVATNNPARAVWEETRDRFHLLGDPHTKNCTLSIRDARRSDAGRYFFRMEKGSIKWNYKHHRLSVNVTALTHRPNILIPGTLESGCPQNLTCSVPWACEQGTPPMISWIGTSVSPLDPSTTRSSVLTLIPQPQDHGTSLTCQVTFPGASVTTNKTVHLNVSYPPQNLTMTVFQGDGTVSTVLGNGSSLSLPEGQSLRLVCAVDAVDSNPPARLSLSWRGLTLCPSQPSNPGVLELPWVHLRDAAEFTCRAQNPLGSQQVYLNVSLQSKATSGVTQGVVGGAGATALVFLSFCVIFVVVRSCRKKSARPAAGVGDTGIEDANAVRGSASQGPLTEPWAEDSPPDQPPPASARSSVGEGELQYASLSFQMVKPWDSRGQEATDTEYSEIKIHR

Trypanosoma cruzi = assay: Trypanosoma cruzi phosphomannomutase and mannose-1-phosphate guanylyltransferase assay; assay type: functional; conditions: 10 µM
[5] = biological target: T2, Arginase-2, mitochondrial (Homo sapiens) (UniProt P78540); assay: in vitro enzyme assay to detect the production of urea directly proportional to the activity of Arginase II; assay type: functional; conditions: 33.3 µM; note: in the data most compounds retested in dose-response had high values
T2 sequence (whole entry): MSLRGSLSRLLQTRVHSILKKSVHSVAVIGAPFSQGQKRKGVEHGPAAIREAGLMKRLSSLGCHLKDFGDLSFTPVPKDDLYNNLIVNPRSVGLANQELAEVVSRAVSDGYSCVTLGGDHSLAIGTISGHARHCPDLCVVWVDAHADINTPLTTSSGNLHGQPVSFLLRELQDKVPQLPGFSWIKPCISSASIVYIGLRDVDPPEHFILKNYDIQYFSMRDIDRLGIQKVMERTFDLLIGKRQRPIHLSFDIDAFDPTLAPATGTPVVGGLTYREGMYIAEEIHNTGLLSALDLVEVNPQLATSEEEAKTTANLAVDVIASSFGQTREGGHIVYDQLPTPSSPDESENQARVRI

[6] = biological target: T3, Proteasome subunit beta (Trypanosoma cruzi) (UniProt O96673); assay: Trypanosoma cruzi proteasome chymotrypsin-like activity (TcProtChymo) assay.; note: in the data most compounds retested in dose-response had high values; assay type: functional; conditions: 9.37 µM
T3 sequence (whole entry): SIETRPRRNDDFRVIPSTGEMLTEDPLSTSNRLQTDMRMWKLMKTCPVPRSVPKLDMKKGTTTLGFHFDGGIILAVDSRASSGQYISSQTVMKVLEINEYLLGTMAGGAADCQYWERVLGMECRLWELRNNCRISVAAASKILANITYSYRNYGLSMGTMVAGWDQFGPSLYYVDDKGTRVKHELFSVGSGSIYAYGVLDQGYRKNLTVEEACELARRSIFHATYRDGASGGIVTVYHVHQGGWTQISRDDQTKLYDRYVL

Homo sapiens = species on record: Homo sapiens; assay: To identify inhibition of the IFN signalling (Jak-Stat) pathway via expression of an eGFP reporter gene under the control of an IFN-stimulated response element (ISRE) containing MxA promoter.; assay type: functional; conditions: 30 µM
[7] = biological target: T4, Tyrosyl-tRNA synthetase, putative (Trypanosoma cruzi (strain CL Brener)) (UniProt Q4DSP6); assay: Trypanosoma cruzi tyrosyl tRNA synthetase (TcYRS) _High Tyrosine SOP; assay type: functional; conditions: 30 µM; note: in the data most compounds retested in dose-response had high values
T4 sequence (whole entry): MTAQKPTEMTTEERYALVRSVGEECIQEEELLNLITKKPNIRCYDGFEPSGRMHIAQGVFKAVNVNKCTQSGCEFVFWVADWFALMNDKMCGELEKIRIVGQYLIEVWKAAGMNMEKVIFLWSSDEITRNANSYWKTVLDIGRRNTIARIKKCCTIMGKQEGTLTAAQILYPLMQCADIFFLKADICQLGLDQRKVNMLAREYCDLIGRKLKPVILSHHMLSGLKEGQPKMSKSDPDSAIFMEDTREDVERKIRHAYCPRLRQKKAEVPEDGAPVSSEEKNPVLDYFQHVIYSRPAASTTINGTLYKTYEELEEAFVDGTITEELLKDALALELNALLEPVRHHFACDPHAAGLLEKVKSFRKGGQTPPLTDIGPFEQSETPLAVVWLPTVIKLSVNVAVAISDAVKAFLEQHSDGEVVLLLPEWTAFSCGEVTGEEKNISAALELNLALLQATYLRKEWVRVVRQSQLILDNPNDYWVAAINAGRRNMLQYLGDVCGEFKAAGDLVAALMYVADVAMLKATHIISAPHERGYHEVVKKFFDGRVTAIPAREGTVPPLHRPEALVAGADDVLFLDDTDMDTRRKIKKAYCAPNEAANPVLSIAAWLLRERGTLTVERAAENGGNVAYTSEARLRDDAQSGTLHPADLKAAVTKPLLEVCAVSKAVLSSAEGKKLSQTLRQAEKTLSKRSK

[8] = biological target: T4, Tyrosyl-tRNA synthetase, putative (Trypanosoma cruzi (strain CL Brener)); assay: Trypanosoma cruzi tyrosyl tRNA synthetase (TcYRS) SOP; assay type: functional; conditions: 30 µM
[9] = biological target: Chromo domain-containing protein 1 (Saccharomyces cerevisiae (strain ATCC 204508 / S288c) (Baker's yeast)) (UniProt P32657); assay: ScCHD-1 Enzyme Inhibition Assay; assay type: functional; conditions: 30 µM; note: in the data most compounds retested in dose-response had high values
Chromo domain-containing protein 1 (Saccharomyces cerevisiae (strain ATCC 204508 / S288c) (Baker's yeast)), sequence (P32657 whole entry, the tested form may be a part): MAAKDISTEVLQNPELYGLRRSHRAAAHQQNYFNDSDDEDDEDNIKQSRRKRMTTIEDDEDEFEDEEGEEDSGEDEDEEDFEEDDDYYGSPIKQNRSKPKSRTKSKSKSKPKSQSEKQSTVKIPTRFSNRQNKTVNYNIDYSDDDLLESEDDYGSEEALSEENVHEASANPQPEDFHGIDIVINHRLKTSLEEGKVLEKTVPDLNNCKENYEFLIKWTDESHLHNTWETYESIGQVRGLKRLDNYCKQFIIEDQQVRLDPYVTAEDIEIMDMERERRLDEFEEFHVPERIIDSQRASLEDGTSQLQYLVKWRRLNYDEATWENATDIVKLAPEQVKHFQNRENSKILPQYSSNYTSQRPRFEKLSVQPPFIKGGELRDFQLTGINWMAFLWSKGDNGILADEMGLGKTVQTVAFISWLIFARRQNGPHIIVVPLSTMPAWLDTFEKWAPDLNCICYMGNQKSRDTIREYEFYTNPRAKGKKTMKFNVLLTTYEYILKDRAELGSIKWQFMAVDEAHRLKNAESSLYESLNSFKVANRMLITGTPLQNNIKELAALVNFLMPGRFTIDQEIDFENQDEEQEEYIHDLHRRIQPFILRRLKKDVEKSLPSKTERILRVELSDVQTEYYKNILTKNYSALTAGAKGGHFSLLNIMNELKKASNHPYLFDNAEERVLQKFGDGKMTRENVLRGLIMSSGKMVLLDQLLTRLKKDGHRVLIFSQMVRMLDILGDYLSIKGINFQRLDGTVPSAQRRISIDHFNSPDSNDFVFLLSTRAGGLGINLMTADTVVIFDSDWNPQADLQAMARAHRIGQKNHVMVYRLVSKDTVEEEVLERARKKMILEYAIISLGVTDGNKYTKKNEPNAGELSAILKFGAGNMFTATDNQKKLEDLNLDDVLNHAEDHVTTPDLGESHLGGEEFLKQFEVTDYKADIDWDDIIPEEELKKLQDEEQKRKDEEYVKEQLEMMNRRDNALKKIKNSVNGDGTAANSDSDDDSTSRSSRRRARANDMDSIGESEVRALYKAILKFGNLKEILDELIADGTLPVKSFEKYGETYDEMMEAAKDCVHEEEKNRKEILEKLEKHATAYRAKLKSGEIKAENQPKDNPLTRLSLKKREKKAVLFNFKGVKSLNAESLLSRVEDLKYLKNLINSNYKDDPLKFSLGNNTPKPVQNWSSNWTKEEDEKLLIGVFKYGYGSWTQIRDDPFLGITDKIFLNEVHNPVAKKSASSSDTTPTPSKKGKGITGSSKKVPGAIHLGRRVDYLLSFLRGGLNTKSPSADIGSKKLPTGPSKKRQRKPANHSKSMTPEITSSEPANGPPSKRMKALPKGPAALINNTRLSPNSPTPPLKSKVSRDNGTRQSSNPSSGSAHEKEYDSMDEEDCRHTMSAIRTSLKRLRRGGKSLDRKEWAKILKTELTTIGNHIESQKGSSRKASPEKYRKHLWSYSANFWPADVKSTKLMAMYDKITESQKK

| Compound | Percent Effect [1] | Percent Effect [2] | Percent Effect [3] | Percent Effect [4] | Percent Effect (Trypanosoma cruzi) | Percent Effect [5] | Percent Effect [6] | Percent Effect (Homo sapiens) | Percent Effect [7] | Percent Effect [8] | Percent Effect [9] |
| --- | --- | --- | --- | --- | --- | --- | --- | --- | --- | --- | --- |
| c1cc(CN2CCN(Cc3cscn3)CC2)cs1 | -1.31% | 10.4% | 3.68% | -2.63% | -2.25% | 4% | 2.67% | 29.1% | 2.86% | 2.35% | -6.18% |
| COc1c(C2CCCN2C(=O)c2csc(C(C)C)n2)c(C)nn1C (stereo unspecified) | -5.84% | 5.2% | 2.93% | 11.7% | 0.187% | 1.07% | -5.91% | 8.75% | 3.88% | 9.76% | 0.696% |
| COCc1ccccc1C(=O)N1CCCC(n2nc(C)cc2C)C1 (stereo unspecified) | -3.82% | 5.06% | -3.09% | 3.7% | 4.06% | -6.08% | 4.67% | -9.14% | 4.43% | 3.8% | -4.28% |
| O=S(=O)(CCN1CCOC(Cn2cncn2)C1)c1ccccc1 (stereo unspecified) | -1.18% | 5.41% | -4.67% | 12.3% | 3.81% | 2.23% | -0.0858% | -5.62% | 0% | 3.7% | -11.6% |
| Cc1cccc(OCCC(=O)NCC(C)(C)C(N)=O)c1 | -3.42% | 10.5% | 1.54% | 16.5% | 1.13% | 2.68% | 8.19% | -23.5% | 4.41% | -41.5% | -10.8% |
| Cc1cnn(CC2CN(c3ncnc4ccccc34)CCO2)c1 (stereo unspecified) | -1.94% | -7.59% | 1.23% | 9.68% | 8.03% | -1.14% | 1.39% | 37.6% | 1.48% | 1.27% | -3.24% |
| CCc1ccc(NC(=O)N2C[C@H]3C[C@H](C(=O)NC)[C@@H](C2)O3)cc1 | 0.946% | 2.6% | 6.04% | -3.01% | -0.0986% | 0.645% | 5.4% | 11.2% | 1.06% | 6.41% | 93.4% |
| c1cn(Cc2nnc(C3CCN(c4nccs4)CC3)n2C2CC2)cn1 | -3.22% | 16% | 0.541% | 19.9% | 4.77% | 13% | 9.59% | 7.24% | 7.1% | 8.64% | 90.7% |
| CCC1=N[C@@]2(CC[C@@H]3CN(Cc4ccc(Cl)cc4)C[C@@H]32)C(=O)N1 | -2.1% | 2.7% | 2.16% | -3.03% | -7.72% | -0.955% | 20.3% | 3.29% | 2.16% | 2.56% | 0.0576% |
| CN(C)C(=O)CO[C@@H]1CC[C@H]2[C@H]1OCCN2C(=O)C1CCOCC1 | -1.1% | 2.7% | -6.25% | -1.21% | -3.52% | 2.08% | 13.8% | 21% | 9.9% | 8.54% | 2.17% |
| COCCN1CC[C@H](O)[C@@H]1Cc1ccccc1 | -2.09% | 12% | -0.98% | 0.93% | 0.786% | 6.87% | 20% | 22.1% | 5.29% | 7.69% | -4.88% |
| Cc1nnc(CN2CCC(N(C)Cc3nnc(C4CC4)n3C)C2)o1 (stereo unspecified) | -3.08% | 16.2% | -9.74% | -7.84% | -6.32% | -1.2% | 5.04% | 20.7% | 4.43% | 11.1% | -4.72% |
| CCn1cnnc1C1CCN(C(=O)c2cnc3ccccc3n2)CC1 | -1.53% | 5.26% | 5.47% | 3.25% | 5.75% | -11.8% | 13.7% | -15.4% | 0% | 2.6% | 1.06% |
| CCc1nc(NS(=O)(=O)c2ccc(C)cc2Cl)no1 | -5.01% | -2.67% | -2.5% | 11.5% | 4.19% | 1.56% | -1.57% | -10.5% | 2.73% | 6.17% | -1.19% |
| CSc1sc(NC(=O)Cc2c(C)nc(C)[nH]c2=O)nc1C | -6.26% | 7.89% | -7.94% | 7.61% | 5.83% | -2.68% | 6.18% | 7.45% | 7.35% | 12.2% | -12.2% |
| CCc1c(C(=O)N2CCCN(C(C)=O)CC2)cnn1C(C)(C)C | -5.01% | 23.7% | -6.43% | 9.75% | 3.27% | 1.08% | 6.68% | -2.15% | 7.39% | 25.9% | -9.24% |
